Reference: PubChem BioAssay (NCI)
This is part of a sample that, as a whole, favours compounds with a hit. Of some 79,000 tested, about 15% had one in any assay. A number with no mark means an inactive call. Activity calls are given as the source filed them. Cut-off read from the data, not from the text of the source: active = growth inhibition above about 70%; inactive = the rest.

Key:
[1] = NCI Yeast Anticancer Drug Screen. Data for the rad52 strain (AID 147);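 note: 0% = growth of vehicle-treated control cultures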; conditions: S. cerevisiae rad52 mutant growth inhibition, hits give high values
Procedure, shortened: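 Screen used a yeast mutant impaired in DNA repair. After compound exposure, growth was measured. Values reflect inhibition compared with vehicle-treated cells.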

[2] = NCI Yeast Anticancer Drug Screen. Data for the wt1 strain (AID 149);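 note: 0% = growth of vehicle-treated wt1 cultures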; conditions: S. cerevisiae wt1 strain (SPY 50644) growth inhibition, hits give high values
Procedure, shortened: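 Using yeast strain wt1, compound-induced growth inhibition was determined against vehicle-treated cultures.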

[3] = NCI Yeast Anticancer Drug Screen. Data for the rad50EPP+ strain (AID 151);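 note: 0% = growth of vehicle-treated control cultures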; conditions: S. cerevisiae rad50 mutant strain, hits give high values
Procedure, shortened: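 Exposing the rad50EPP+ strain to each compound, growth was compared with vehicle-only cultures to give inhibition.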

[4] = NCI Yeast Anticancer Drug Screen. Data for the mgt1 strain (AID 153); conditions: S. cerevisiae mgt1 mutant growth inhibition, hits give high values
Procedure, shortened: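 Genetically defined yeast (mgt1) treated with compound; inhibition of growth expressed against vehicle-treated controls.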

[5] = NCI Yeast Anticancer Drug Screen. Data for the rad50 strain (AID 155);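 note: 0% = growth of vehicle-only cultures of the same strain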; conditions: S. cerevisiae rad50 strain growth inhibition, hits give high values
Procedure, shortened: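 Relative growth inhibition (compound vs vehicle) was measured in yeast with a defined repair-gene alteration.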

[6] = NCI Yeast Anticancer Drug Screen. Data for the mec2-1 strain (AID 157); conditions: S. cerevisiae mec2-1 strain, hits give high values
Procedure, shortened: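 Readout is yeast growth inhibition, normalised to vehicle-treated controls, in the mec2-1 strain exposed to compound.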

[7] = NCI Yeast Anticancer Drug Screen. Data for the rad14 strain (AID 159);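 note: 0% = growth of vehicle-treated control cultures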; conditions: S. cerevisiae rad14 strain growth inhibition, hits give high values
Procedure, shortened: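 Screen for anticancer potential: a yeast strain altered in DNA damage repair is grown with compound, and reduced growth is quantified against vehicle controls.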

[8] = NCI Yeast Anticancer Drug Screen. Data for the sgs1 mgt1 strain (AID 161);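 note: 0% = growth of cultures given vehicle only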; conditions: S. cerevisiae sgs1 mgt1 strain, hits give high values
Procedure, shortened: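 Percent growth inhibition was derived by comparing compound-exposed mutant yeast with vehicle-exposed cultures. The strain carries alterations in DNA damage repair.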

[9] = NCI Yeast Anticancer Drug Screen. Data for the cln2 rad14 strain (AID 165);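 note: 0% = growth equal to vehicle treated cultures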; conditions: S. cerevisiae cln2 rad14 strain, hits give high values
Procedure, shortened: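 Relative to vehicle controls, growth inhibition of compound-treated cln2 rad14 yeast was recorded.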

[10] = NCI Yeast Anticancer Drug Screen. Data for the bub3 strain (AID 167); conditions: S. cerevisiae bub3 mutant strain, hits give high values
Procedure, shortened: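 Screening used yeast with an engineered genetic alteration affecting cell cycle control. Compound-exposed cultures were compared with vehicle cultures, and reduced growth was taken as inhibition.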

[11] = NCI Yeast Anticancer Drug Screen. Data for the wt2 strain (AID 169);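 note: 0% = growth of vehicle-treated yeast cultures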; conditions: S. cerevisiae wt2 strain growth inhibition, hits give high values
Procedure, shortened: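 Values express reduction in yeast growth under compound treatment, referenced to vehicle-treated cells.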

[12] = NCI Yeast Anticancer Drug Screen. Data for the mlh1 strain (AID 171);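 note: 0% = growth of vehicle-treated control cultures of the same strain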; conditions: S. cerevisiae mlh1 strain growth inhibition, hits give high values
Procedure, shortened: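 Steps: expose the defined-mutant yeast strain to compound; expose a parallel culture to vehicle; measure growth; express compound effect as inhibition relative to the vehicle culture.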

[13] = NCI Yeast Anticancer Drug Screen. Data for the sgs1 strain (AID 173);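 note: 0% = growth of vehicle-only control cultures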; conditions: S. cerevisiae sgs1 mutant, hits give high values
Procedure, shortened: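 Treat defined-mutant yeast with compound; measure growth; calculate inhibition relative to vehicle-treated cells.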

[14] = NCI Yeast Anticancer Drug Screen. Data for the mlh1 rad18 strain (AID 175); conditions: S. cerevisiae mlh1 rad18 strain growth inhibition, hits give high values
Procedure, shortened: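 Test agents were incubated with a yeast strain of defined genotype (DNA damage repair defect). Inhibition of growth was derived by comparison with vehicle-exposed cultures.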

[15] = NCI Yeast Anticancer Drug Screen. Data for the rad18 strain (AID 177); conditions: S. cerevisiae rad18 mutant growth inhibition, hits give high values
Procedure, shortened: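 A genetically defined yeast mutant impaired in DNA damage repair was treated with test compounds, then its growth was measured against cultures receiving vehicle alone.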

[16] = at 5.0 µM (retest, dose inferred, filed as 0.5)
[17] = at 50.0 µM (retest, dose inferred, filed as 5.0)

For `O=C(/C=C(/c1ccccc1)N1CCCCC1)c1ccccc1`, the growth inhibition ([1]; at 1.2 µM) was 0%, the growth inhibition ([1]; at 3.7 µM) was 3% and the growth inhibition ([1]; at 11.0 µM) was 5%. For the same compound, the growth inhibition ([1]; at 33.0 µM) was 13%, the growth inhibition ([1]; at 100.0 µM) was 98% (active) and the growth inhibition ([2]; at 1.2 µM) was -1%. For the same compound, the growth inhibition ([2]; at 3.7 µM) was 4%, the growth inhibition ([2]; at 11.0 µM) was 1% and the growth inhibition ([2]; at 33.0 µM) was 9%. For the same compound, the growth inhibition ([2]; at 100.0 µM) was 94% (active), the growth inhibition ([3]; at 1.2 µM) was 3% and the growth inhibition ([3]; at 3.7 µM) was 16%. It also gave a growth inhibition ([3]; at 11.0 µM) of 42%, a growth inhibition ([3]; at 33.0 µM) of 43% and a growth inhibition ([3]; at 100.0 µM) of 31%. For the same compound, the growth inhibition ([4]; at 1.2 µM) was -3%, the growth inhibition ([4]; at 3.7 µM) was -2% and the growth inhibition ([4]; at 11.0 µM) was 0%. For the same compound, the growth inhibition ([4]; at 33.0 µM) was 10%, the growth inhibition ([4]; at 100.0 µM) was 87% (active) and the growth inhibition ([5]; at 1.2 µM) was -1%. It also gave a growth inhibition ([5]; at 3.7 µM) of -1%, a growth inhibition [5, 16] of 0% and a growth inhibition ([5]; at 11.0 µM) of 5%. The growth inhibition ([5]; at 33.0 µM) was 11%, the growth inhibition [5, 17] was 92% (active) and the growth inhibition ([5]; at 50.0 µM) was 90.3% (active). For the same compound, the growth inhibition ([5]; at 100.0 µM) was 97% (active), the growth inhibition ([6]; at 1.2 µM) was -4% and the growth inhibition ([6]; at 3.7 µM) was -5%. It also gave a growth inhibition [6, 16] of -12%, a growth inhibition ([6]; at 11.0 µM) of -3% and a growth inhibition ([6]; at 33.0 µM) of 7%. For the same compound, the growth inhibition [6, 17] was 84% (active), the growth inhibition ([6]; at 50.0 µM) was 53% and the growth inhibition ([6]; at 100.0 µM) was 82% (active). It also gave a growth inhibition ([7]; at 1.2 µM) of 3%, a growth inhibition ([7]; at 3.7 µM) of 6% and a growth inhibition ([7]; at 11.0 µM) of 9%. The growth inhibition ([7]; at 33.0 µM) was 30%, the growth inhibition ([7]; at 100.0 µM) was 98% (active) and the growth inhibition [8, 16] was 44%. For the same compound, the growth inhibition [8, 17] was 94% (active), the growth inhibition ([8]; at 50.0 µM) was 82.1% (active) and the growth inhibition [9, 16] was 14%. The growth inhibition [9, 17] was 79% (active), the growth inhibition ([9]; at 50.0 µM) was 46% and the growth inhibition ([10]; at 1.2 µM) was 2%. For the same compound, the growth inhibition ([10]; at 3.7 µM) was 3%, the growth inhibition [10, 16] was 34% and the growth inhibition ([10]; at 11.0 µM) was 7%. For the same compound, the growth inhibition ([10]; at 33.0 µM) was 19%, the growth inhibition [10, 17] was 99% (active) and the growth inhibition ([10]; at 50.0 µM) was 54.8%. For the same compound, the growth inhibition ([10]; at 100.0 µM) was 94% (active), the growth inhibition ([11]; at 1.2 µM) was -1% and the growth inhibition ([11]; at 3.7 µM) was 1%. The growth inhibition ([11]; at 11.0 µM) was 1%, the growth inhibition ([11]; at 33.0 µM) was 15% and the growth inhibition ([11]; at 100.0 µM) was 95% (active). The growth inhibition ([12]; at 1.2 µM) was -4%, the growth inhibition ([12]; at 3.7 µM) was -1% and the growth inhibition ([12]; at 11.0 µM) was -3%. For the same compound, the growth inhibition ([12]; at 33.0 µM) was 5%, the growth inhibition ([12]; at 100.0 µM) was 96% (active) and the growth inhibition ([13]; at 1.2 µM) was -1%. For the same compound, the growth inhibition ([13]; at 3.7 µM) was -1%, the growth inhibition ([13]; at 11.0 µM) was 3% and the growth inhibition ([13]; at 33.0 µM) was 20%. For the same compound, the growth inhibition ([13]; at 100.0 µM) was 97% (active), the growth inhibition [14, 16] was 55% and the growth inhibition [14, 17] was 99% (active). For the same compound, the growth inhibition ([14]; at 50.0 µM) was 89.3% (active), the growth inhibition ([15]; at 1.2 µM) was -2% and the growth inhibition ([15]; at 3.7 µM) was 1%. The growth inhibition ([15]; at 11.0 µM) was 3%, the growth inhibition ([15]; at 33.0 µM) was 9% and the growth inhibition ([15]; at 100.0 µM) was 97% (active).
